{"source": "PubChem BioAssay (NCATS)", "note": "Records with an inconclusive call do not appear. Entries that show only a call come without a potency. The source made the active and inactive calls. Calls come from the whole dose curve.", "data": [{"assay": "Cytotoxicity counterscreen for inhibitors of SARS-CoV-2 cell entry (AID 1645845); note: nearly all actives have a fitted effect of over 50% in size", "details": "cell viability (SARS-CoV-2 entry assay cells); series mostly up to 57.1 µM", "method_in_brief": "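Counterscreen run in the same HEK293-ACE2 line as the pseudotyped-particle entry assay, without particles. Viability after 48 h at 37 C was read as ATP luminescence, scaled between cell-containing and cell-free wells.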", "values": [{"smiles": "CC(=O)OCC(=O)[C@@]1(O)CC[C@H]2[C@@H]3CCC4=CC(=O)CC[C@]4(C)[C@H]3C(=O)C[C@@]21C", "Potency": "inactive"}, {"smiles": "CCCCCCCCCCCCCCCCOP(=O)([O-])OCC[N+](C)(C)C", "Potency": "inactive"}, {"smiles": "Cc1cccc(C)c1OCC(=O)N[C@@H](Cc1ccccc1)[C@@H](O)C[C@H](Cc1ccccc1)NC(=O)[C@H](C(C)C)N1CCCNC1=O", "Potency": "inactive"}, {"smiles": "CCOCCn1c(C2CCN(CCc3ccc(C(C)(C)C(=O)O)cc3)CC2)nc2ccccc21", "Potency": "inactive"}, {"smiles": "O=C(O[C@H]1CN2CCC1CC2)N1CCc2ccccc2[C@@H]1c1ccccc1", "Potency": "inactive"}, {"smiles": "CCC[C@@]1(CCc2ccccc2)CC(O)=C([C@H](CC)c2cccc(NS(=O)(=O)c3ccc(C(F)(F)F)cn3)c2)C(=O)O1", "Potency": "inactive"}, {"smiles": "C=C1[C@H](CO)[C@@H](O)C[C@@H]1n1cnc2c(=O)[nH]c(N)nc21", "Potency": "inactive"}, {"smiles": "O=C(C1CCCCC1)N1CC(=O)N2CCCc3ccccc3C2C1", "note": "(stereo not drawn)", "Potency": "inactive"}, {"smiles": "NC(=O)N1c2ccccc2C=Cc2ccccc21", "Potency": "inactive"}, {"smiles": "OC[C@H]1O[C@@H](Oc2ccc(O)cc2)[C@H](O)[C@@H](O)[C@@H]1O", "Potency": "inactive"}, {"smiles": "CC(=O)N(c1onc(C)c1C)S(=O)(=O)c1ccc(N)cc1", "Potency": "inactive"}, {"smiles": "CCCCCCCCCCOc1cc2c(=O)c(C(=O)OCC)c[nH]c2cc1OCC", "outcome": "inactive [at 5.25 µM]"}, {"smiles": "CC(C)(O/N=C(\\C(=O)N[C@@H]1C(=O)N2C(C(=O)[O-])=C(C[n+]3ccccc3)CS[C@H]12)c1csc(N)n1)C(=O)O", "Potency": "inactive"}, {"smiles": "O=C(/C=C/c1ccccc1)OCc1ccccc1", "Potency": "inactive"}, {"smiles": "COc1ccc(O)cc1", "Potency": "inactive"}, {"smiles": "CSCC[C@H](NC(=O)[C@H](Cc1ccc(OS(=O)(=O)O)cc1)NC(=O)[C@@H](N)CC(=O)O)C(=O)NCC(=O)N[C@@H](Cc1c[nH]c2ccccc12)C(=O)N[C@@H](CCSC)C(=O)N[C@@H](CC(=O)O)C(=O)N[C@@H](Cc1ccccc1)C(N)=O", "Potency": "inactive"}, {"smiles": "Cc1c(C(=O)O)c(O)cc2c1C(=O)c1c(O)c([C@@H]3O[C@H](CO)[C@@H](O)[C@H](O)[C@H]3O)c(O)c(O)c1C2=O", "Potency": "inactive"}, {"smiles": "NC(=O)NC1NC(=O)NC1=O", "note": "(stereo not drawn)", "Potency": "inactive"}, {"smiles": "C=CCN1C[C@H](C(=O)N(CCCN(C)C)C(=O)NCC)C[C@@H]2c3cccc4[nH]cc(c34)C[C@H]21", "Potency": "inactive"}, {"smiles": "CC(=O)Nc1ccc(CC(=O)O)cc1", "Potency": "inactive"}, {"smiles": "CN(c1nccc(=O)[nH]1)C1CCN(c2nc3ccccc3n2Cc2ccc(F)cc2)CC1", "Potency": "inactive"}, {"smiles": "Cc1ccc(C(=O)C(=O)O)cc1C", "Potency": "inactive"}, {"smiles": "CCOC(=O)c1ccc(O)cc1", "Potency": "inactive"}, {"smiles": "COC(=O)C(c1ccccc1)C1CCCCN1", "note": "(stereo not drawn)", "Potency": "inactive"}, {"smiles": "CO[C@H]1C[C@@H]2CC[C@@H](C)[C@@](O)(O2)C(=O)C(=O)N2CCCC[C@@H]2C(=O)O[C@H]([C@@H](C)C[C@@H]2CC[C@H](O)[C@H](OC)C2)CC(=O)[C@H](C)C=C(C)[C@@H](O)[C@@H](OC)C(=O)[C@H](C)C[C@H](C)C=CC=CC=C1C", "Potency": "inactive"}, {"smiles": "CC(=O)c1ccc(S(=O)(=O)NC(=O)NC2CCCCC2)cc1", "Potency": "inactive"}, {"smiles": "Cn1nnc2c(C(N)=O)ncn2c1=O", "Potency": "inactive"}, {"smiles": "CS(=O)(=O)c1ccc([C@@H](O)[C@@H](CO)NC(=O)C(Cl)Cl)cc1", "Potency": "inactive"}, {"smiles": "Cc1ccc(C(=O)C(C)CN2CCCCC2)cc1", "note": "(stereo not drawn)", "Potency": "inactive"}, {"smiles": "CNCCCCOc1ccccc1Cc1ccccc1", "Potency": "inactive"}, {"smiles": "Nc1ccc(S(=O)(=O)c2ccc(N)cc2)cc1", "Potency": "inactive"}, {"smiles": "Nc1c(I)cc(I)c(C(=O)N(CCC(=O)O)c2ccccc2)c1I", "Potency": "inactive"}, {"smiles": "CCOC(=O)c1ccc(N)cc1", "Potency": "inactive"}, {"smiles": "C=CC1=C(C(=O)O)N2C(=O)[C@@H](NC(=O)/C(=N\\O)c3csc(N)n3)[C@H]2SC1", "note": "(stereo in doubt)", "Potency": "inactive"}, {"smiles": "Cc1cnc(NC(=O)C2=C(O)c3ccccc3S(=O)(=O)N2C)s1", "Potency": "inactive"}, {"smiles": "O=C1[O][Bi][O]c2ccccc21", "outcome": "inactive [at 0.702 µM]"}, {"smiles": "CCCCCN(CCCOC)C(=O)C(CCC(=O)O)NC(=O)c1ccc(Cl)c(Cl)c1", "note": "(stereo not drawn)", "Potency": "inactive"}, {"smiles": "CCOC(=O)NNc1ccc(N(CC)CC(C)O)nn1", "note": "(stereo not drawn)", "Potency": "inactive"}]}]}
